Assay results: the supplement of paper PMC11732987, “Enantioselective OTUD7B fragment discovery through chemoproteomics screening and high-throughput optimisation” (Communications Chemistry, 2025)

Legend:
Experiment in all cases: log2 ratio of Biotin-Ahx-Ub-VS probe labelling (fragment/DMSO); higher = less target engagement (more negative = stronger competition), active = hit call of the paper (q ≤ 0.05, log2 ratio ≤ -1)
Conditions in all cases: compound concentration: 200 uM; treatment time: 3 h
[1] = molecular target: USP34 (UniProt Q70CQ2)
How it was run: (§1)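 HEK293T lysate in Tris/CHAPS/IGEPAL buffer with protease inhibitors (495 µg per sample) was given fragment at 200 µM or vehicle for 3 h, in triplicate. It then received Biotin-Ahx-Ub-VS at 0.5 µM final for 1 h. Labelled DUBs were NeutrAvidin-enriched, digested with LysC and trypsin, and run by diaPASEF LC-MS/MS. Values are average log2 fragment/vehicle ratios by unpaired t-test on global-median-normalised Spectronaut quantities of proteins with ≥2 unique peptides.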

[2] = molecular target: T1, USP36 (UniProt Q9P275)
T1 sequence (whole entry): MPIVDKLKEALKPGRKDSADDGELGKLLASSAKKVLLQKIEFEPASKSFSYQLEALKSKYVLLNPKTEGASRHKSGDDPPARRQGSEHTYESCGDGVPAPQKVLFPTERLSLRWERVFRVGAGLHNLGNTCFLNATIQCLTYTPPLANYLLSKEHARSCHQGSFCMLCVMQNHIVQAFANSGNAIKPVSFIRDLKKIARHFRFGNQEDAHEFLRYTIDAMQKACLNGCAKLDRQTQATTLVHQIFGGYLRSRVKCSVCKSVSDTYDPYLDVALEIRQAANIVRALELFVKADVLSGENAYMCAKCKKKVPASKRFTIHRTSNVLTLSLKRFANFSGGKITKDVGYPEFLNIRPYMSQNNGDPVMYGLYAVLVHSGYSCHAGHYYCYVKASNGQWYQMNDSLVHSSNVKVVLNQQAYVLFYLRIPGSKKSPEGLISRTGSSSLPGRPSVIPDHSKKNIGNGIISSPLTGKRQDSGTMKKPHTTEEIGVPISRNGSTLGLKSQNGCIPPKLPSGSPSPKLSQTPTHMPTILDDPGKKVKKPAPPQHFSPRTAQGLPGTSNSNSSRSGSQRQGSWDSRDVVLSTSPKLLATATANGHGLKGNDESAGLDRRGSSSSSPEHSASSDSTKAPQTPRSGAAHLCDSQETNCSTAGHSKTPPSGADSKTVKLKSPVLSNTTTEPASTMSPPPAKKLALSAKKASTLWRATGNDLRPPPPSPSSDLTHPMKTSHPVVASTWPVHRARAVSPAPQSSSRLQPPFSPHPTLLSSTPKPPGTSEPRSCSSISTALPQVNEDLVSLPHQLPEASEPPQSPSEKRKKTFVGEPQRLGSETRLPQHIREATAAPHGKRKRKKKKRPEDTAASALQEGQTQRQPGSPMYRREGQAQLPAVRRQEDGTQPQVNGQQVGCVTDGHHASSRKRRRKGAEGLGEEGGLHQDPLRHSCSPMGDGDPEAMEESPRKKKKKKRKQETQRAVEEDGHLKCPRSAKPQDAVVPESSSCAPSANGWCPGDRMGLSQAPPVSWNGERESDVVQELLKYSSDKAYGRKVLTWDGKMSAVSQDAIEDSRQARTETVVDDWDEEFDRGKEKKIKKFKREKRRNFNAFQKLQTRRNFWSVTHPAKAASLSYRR
How it was run: as §1

[3] = molecular target: T2, USP38 (UniProt Q8NB14)
T2 sequence (whole entry): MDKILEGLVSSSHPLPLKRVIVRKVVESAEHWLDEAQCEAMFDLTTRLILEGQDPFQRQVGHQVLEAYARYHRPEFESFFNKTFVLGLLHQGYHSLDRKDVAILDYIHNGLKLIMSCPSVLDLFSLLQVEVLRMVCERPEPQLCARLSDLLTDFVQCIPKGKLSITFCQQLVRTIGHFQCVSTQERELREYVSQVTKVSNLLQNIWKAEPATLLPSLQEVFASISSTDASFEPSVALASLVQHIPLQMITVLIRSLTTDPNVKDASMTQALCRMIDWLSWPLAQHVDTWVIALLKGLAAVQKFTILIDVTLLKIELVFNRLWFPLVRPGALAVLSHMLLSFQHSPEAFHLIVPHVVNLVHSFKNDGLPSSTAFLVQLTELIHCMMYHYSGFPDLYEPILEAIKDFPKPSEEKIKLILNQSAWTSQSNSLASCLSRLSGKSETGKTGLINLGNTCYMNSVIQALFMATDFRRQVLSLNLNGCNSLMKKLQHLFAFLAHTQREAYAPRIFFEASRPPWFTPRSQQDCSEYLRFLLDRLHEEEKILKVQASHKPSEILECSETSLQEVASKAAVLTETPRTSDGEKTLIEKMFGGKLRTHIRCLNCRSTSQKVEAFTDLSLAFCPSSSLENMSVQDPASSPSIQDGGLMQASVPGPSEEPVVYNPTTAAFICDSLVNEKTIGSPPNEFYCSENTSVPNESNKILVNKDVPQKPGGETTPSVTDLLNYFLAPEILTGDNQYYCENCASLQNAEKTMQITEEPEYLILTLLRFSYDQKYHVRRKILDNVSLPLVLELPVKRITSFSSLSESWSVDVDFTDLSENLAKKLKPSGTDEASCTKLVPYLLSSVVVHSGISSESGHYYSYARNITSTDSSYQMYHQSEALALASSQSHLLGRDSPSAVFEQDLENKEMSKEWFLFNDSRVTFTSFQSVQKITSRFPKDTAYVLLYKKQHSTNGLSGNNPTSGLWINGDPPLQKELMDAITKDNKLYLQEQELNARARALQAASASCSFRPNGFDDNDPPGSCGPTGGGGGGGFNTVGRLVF
How it was run: as §1

[4] = molecular target: T3, USP39 (UniProt Q53GS9)
T3 sequence (whole entry): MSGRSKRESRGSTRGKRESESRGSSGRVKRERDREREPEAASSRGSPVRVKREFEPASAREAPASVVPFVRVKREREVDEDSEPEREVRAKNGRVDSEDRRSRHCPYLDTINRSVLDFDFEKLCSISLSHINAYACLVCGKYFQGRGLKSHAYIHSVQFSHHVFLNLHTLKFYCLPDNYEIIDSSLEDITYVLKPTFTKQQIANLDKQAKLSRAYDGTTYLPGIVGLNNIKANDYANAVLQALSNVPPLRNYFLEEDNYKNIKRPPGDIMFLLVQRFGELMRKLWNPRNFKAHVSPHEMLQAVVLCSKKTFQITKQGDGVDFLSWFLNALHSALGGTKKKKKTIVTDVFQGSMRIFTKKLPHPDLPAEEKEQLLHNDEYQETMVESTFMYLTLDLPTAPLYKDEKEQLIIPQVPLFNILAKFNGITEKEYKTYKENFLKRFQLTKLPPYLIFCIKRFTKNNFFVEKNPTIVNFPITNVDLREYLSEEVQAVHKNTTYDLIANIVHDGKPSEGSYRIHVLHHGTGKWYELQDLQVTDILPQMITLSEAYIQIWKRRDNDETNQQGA
How it was run: as §1

[5] = molecular target: T4, USP4 (UniProt Q13107)
T4 sequence (whole entry): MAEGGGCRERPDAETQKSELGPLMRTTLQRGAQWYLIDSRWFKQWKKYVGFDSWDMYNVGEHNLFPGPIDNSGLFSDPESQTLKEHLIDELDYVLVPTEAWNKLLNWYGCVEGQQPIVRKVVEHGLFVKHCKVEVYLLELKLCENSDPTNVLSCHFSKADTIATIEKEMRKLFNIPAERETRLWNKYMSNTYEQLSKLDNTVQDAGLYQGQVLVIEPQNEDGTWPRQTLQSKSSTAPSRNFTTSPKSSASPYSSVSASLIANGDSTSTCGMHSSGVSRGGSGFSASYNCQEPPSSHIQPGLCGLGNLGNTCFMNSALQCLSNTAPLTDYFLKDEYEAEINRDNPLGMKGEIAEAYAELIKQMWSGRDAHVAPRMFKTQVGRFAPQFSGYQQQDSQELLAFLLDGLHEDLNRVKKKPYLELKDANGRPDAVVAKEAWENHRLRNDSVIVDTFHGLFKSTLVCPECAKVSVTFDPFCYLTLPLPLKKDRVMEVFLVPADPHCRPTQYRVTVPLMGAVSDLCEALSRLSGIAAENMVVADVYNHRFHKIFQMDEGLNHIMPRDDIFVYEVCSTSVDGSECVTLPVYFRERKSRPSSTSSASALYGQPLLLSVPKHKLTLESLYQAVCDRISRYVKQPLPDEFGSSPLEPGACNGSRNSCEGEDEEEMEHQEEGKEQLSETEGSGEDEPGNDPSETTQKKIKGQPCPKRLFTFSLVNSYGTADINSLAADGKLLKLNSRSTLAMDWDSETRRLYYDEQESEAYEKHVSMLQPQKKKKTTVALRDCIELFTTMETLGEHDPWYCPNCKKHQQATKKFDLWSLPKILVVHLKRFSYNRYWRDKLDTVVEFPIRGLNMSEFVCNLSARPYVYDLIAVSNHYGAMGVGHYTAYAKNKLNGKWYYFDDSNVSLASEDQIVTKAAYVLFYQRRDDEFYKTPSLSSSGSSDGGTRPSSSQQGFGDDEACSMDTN
How it was run: as §1

Measured: log2 ratio of Biotin-Ahx-Ub-VS probe labelling

Sequence of USP34 (Q70CQ2 whole entry, the tested form may be a part): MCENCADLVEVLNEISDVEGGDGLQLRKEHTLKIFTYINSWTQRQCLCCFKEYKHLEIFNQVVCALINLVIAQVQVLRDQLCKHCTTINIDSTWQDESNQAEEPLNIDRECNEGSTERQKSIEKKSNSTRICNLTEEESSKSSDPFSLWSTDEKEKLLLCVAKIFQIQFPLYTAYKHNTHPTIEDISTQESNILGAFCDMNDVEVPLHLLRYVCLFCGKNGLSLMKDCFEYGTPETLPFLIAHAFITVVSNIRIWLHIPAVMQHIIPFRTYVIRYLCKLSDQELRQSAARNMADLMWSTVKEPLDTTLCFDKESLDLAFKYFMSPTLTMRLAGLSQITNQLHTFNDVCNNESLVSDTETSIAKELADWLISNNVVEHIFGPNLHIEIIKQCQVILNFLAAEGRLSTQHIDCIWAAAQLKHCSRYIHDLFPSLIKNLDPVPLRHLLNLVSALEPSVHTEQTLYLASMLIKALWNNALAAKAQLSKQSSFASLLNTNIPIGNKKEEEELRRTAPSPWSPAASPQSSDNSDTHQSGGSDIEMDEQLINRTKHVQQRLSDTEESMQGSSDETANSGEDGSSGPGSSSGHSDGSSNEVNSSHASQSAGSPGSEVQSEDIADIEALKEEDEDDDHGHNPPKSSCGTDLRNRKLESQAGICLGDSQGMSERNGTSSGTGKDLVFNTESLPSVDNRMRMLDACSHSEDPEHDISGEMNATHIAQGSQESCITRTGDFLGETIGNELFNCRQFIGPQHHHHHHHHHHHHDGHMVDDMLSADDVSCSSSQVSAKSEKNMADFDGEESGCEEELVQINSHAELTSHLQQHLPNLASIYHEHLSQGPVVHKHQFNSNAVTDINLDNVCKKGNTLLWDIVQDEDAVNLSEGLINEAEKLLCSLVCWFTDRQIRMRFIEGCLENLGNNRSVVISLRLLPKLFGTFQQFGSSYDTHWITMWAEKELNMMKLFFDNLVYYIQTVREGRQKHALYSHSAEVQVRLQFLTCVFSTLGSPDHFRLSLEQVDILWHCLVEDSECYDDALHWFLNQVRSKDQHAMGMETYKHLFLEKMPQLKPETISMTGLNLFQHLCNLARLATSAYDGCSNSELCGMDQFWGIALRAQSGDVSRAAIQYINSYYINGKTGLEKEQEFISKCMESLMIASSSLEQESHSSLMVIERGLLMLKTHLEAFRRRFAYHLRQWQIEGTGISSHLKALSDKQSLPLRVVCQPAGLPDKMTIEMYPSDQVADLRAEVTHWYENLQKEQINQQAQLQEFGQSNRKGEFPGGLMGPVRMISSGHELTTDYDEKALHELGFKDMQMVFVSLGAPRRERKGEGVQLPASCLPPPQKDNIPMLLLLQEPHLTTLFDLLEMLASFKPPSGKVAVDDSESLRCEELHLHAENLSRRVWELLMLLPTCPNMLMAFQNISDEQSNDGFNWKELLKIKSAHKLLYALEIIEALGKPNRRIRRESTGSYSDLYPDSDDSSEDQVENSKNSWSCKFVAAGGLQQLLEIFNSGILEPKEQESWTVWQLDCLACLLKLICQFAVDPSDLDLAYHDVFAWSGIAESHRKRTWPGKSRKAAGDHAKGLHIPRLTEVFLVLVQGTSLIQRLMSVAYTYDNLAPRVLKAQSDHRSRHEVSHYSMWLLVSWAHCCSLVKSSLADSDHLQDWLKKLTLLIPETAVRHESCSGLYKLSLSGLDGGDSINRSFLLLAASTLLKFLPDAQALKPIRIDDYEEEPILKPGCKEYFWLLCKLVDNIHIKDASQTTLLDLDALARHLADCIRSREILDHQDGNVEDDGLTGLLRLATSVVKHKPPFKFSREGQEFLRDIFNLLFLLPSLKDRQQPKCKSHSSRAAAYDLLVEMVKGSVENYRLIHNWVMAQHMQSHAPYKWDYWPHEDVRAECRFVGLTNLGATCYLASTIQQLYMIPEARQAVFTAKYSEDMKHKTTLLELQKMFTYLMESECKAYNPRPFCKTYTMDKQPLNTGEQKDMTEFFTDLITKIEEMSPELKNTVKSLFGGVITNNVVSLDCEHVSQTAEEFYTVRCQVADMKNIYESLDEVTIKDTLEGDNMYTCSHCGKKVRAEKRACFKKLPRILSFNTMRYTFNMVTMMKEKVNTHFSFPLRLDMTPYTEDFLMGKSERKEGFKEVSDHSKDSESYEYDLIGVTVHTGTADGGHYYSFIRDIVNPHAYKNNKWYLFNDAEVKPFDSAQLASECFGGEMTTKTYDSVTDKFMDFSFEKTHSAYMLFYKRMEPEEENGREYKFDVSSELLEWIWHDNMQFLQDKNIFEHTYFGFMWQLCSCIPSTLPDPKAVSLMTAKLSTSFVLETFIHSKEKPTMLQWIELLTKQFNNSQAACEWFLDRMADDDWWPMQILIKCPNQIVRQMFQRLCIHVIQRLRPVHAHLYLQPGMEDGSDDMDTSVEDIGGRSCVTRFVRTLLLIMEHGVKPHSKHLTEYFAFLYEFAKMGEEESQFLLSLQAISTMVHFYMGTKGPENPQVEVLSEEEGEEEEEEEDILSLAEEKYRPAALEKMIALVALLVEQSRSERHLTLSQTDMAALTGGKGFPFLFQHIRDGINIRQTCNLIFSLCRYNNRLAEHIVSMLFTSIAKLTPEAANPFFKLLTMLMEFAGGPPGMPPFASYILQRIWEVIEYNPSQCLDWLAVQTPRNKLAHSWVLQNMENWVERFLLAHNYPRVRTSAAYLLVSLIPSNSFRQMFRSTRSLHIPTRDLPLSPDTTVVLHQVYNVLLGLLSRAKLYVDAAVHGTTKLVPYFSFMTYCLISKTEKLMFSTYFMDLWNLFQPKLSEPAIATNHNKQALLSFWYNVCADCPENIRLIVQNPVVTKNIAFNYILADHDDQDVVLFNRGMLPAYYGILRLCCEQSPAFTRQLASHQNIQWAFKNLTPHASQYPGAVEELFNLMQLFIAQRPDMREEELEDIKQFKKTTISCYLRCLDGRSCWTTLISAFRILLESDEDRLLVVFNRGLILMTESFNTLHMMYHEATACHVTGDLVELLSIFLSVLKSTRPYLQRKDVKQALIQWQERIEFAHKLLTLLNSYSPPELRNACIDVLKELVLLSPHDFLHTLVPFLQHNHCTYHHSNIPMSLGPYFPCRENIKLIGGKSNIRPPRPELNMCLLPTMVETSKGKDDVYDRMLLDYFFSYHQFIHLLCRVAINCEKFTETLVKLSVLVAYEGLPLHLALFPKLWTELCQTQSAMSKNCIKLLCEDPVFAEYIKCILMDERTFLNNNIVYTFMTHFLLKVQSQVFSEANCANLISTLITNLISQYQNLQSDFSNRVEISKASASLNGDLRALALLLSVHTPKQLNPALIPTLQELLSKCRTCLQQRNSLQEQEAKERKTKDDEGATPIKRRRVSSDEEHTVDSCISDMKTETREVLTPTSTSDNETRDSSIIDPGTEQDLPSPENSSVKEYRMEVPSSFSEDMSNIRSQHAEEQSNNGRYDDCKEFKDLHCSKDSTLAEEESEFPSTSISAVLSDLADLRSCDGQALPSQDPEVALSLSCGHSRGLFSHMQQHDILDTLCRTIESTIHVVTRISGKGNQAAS

NS(=O)(=O)c1ccc(Cl)c(NC(=O)CCl)c1
inactive: [1] -0.381 | [2] -0.132 | [3] 0.0479 | [4] 0.175 | [5] -0.198
